Data from the supplement of paper PMC4709259.
Counter-ions that a name gives are not always drawn. ± gives the standard deviation.

System: Jurkat
Assay: mean cell size (FSC-A) relative to DMSO control (fraction of control); higher = larger cells
Conditions: 48 h
How it was run: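 Jurkat cells at 600 cells/µl were incubated for 1 h and then treated for 48h with the Enzo Screen-Well FDA Approved Drug Library v2.0 at 25µM, with DMSO at 0.9% (v/v) final. Compounds that reduced counts below 20% of controls were retested in 10-fold dilutions down to 25nM. Cell count and mean cell size, taken as forward scatter area, were measured by flow cytometry relative to solvent-only controls. Each plate carried 6-12 controls, and values are means of 3 biological replicates.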

SMILES | mean cell size
COc1c(N2CCNC(C)C2)c(F)cc2c(=O)c(C(=O)O)cn(C3CC3)c12 (stereo not given) [Gatifloxacin] (concentration: 25 µM) | 0.956 ± 0.024
COc1ccc(OC)c(C(O)CNC(=O)CN)c1 (stereo not given) [Midodrine·HCl] (concentration: 25 µM) | 0.942 ± 0.065
CCOC(=O)O[C@]1(C(=O)OCCl)CC[C@H]2[C@@H]3CCC4=CC(=O)C=C[C@]4(C)[C@H]3[C@@H](O)C[C@@]21C [Loteprednol Etabonate] (concentration: 25 µM) | 0.892 ± 0.027
Nc1nc(Cl)nc2c1ncn2[C@@H]1O[C@H](CO)[C@@H](O)[C@@H]1F [Clofarabine] (concentration: 25 nM) | 1.18 ± 0.048
C[C@H](Cn1cnc2c(N)ncnc21)OCP(=O)(O)O [Tenofovir] (concentration: 2.5 µM) | 0.997 ± 0.14
CNCCCC1c2ccccc2C=Cc2ccccc21 [Protriptyline·HCl] (concentration: 25 µM) | 1.05 ± 0.019
CN(C)CCOC(c1ccc(Cl)cc1)c1ccccn1 (stereo not given) [Carbinoxamine Maleate] (concentration: 25 µM) | 0.968 ± 0.054
NS(=O)(=O)c1cc(C(=O)O)c(NCc2ccco2)cc1Cl [Furosemide] (concentration: 25 µM) | 0.932 ± 0.034
CCCCc1ncc(/C=C(\Cc2cccs2)C(=O)O)n1Cc1ccc(C(=O)O)cc1 [Eprosartan Mesylate] (concentration: 25 µM) | 1.01 ± 0.06
C[C@]12CC[C@@H]3c4ccc(O)cc4C[C@@H](CCCCCCCCC[S+]([O-])CCCC(F)(F)C(F)(F)F)[C@H]3[C@@H]1CC[C@@H]2O (stereo not given in full) [Fulvestrant] (concentration: 25 µM) | 0.942 ± 0.0098
